Data on 40 molecules can be found in PubChem BioAssay (NCI).

Each structure is given as a SMILES string. This is part of a sample that, as a whole, favours compounds with a hit. Of some 83,000 tested, about 20% had one in any assay.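 Assay: single dose, 48 h. Readout: percent growth (0 = no net growth; negative = cell death). Active: <10.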 The source made the active and inactive calls.

The assay deals with A498 renal. Nature of the assay: NCI-60 one-dose screen, 48 h (100 = growth as untreated, 0 = no growth, -100 = all killed). The note with it: 10 µM unless noted. On the procedure: Growth inhibition of the A498 human tumor cell line is measured as a screen for anti-cancer activity. Cells are grown in 96 well plates and exposed to the test compound for 48 hours. Compounds are tested at a single concentration, which is 10^-5 M for most compounds. The reported endpoint is percent growth (GI% or GIPRCNT), where numbers from 0 - 100% represent growth inhibition, and numbers from -100% - 0 represent cell death. For example, a value of 40 represents 60% growth inhibition. A value of 0 means no net growth occurred over the course of the experiment. A value of -40 indicates 40% of cells at the beginning of the experiment died by the end of the experiment. A value of -100 means all cells are dead at the end of the experiment.
NCI-60 Human Tumor Cell Lines Screen was performed using the standard one-dose NCI protocol, which is described in more detail at https://dtp.cancer.gov/discovery_development/nci-60/default.htm.
Compounds with GIPRCNT values below 10 were considered active. Activity score was based on GIPRCNT using the following formula: […]
Score is 0 for GIPRCNT values of 100 or above, 50 for GIPRCNT values of 0, and 100 for GIPRCNT values of -100.
Turning to `CC(=O)OC[C@]12CC[C@@H](C(=O)CBr)[C@@H]1[C@H]1CC[C@@H]3[C@@]4(C)CC[C@H](OC(C)=O)C(C)(C)[C@@H]4CC[C@@]3(C)[C@]1(C)CC2`, the growth was 121% (inactive).
`CCOc1ccc(Nc2nc(-c3ccc4c(c3)NC(=O)CO4)cs2)cc1`: the growth was 103% (inactive).
For `COc1ccc(C(=O)CC#N)cc1` the value was 109% (inactive).
For `Nc1c(S(=O)(=O)O)cc2c3c(cccc13)C(=O)OC2=O`, the growth was 106% (inactive).
For the molecule `COCc1cnccc1NC1CCCCCC1`, the growth was 84.4% (inactive).
For `CCOC(=O)c1cc(C(=O)c2ccc(OC)c(OC)c2)n2ccc(/C=C/c3cc[n+](CC(=O)c4ccc(OC)c(OC)c4)cc3)cc12`, the growth is 95.6% (inactive).
In the case of `COc1ccc(-c2cnc3c(-c4cccc5cnccc45)cnn3c2)cc1`, the growth was 44.6% (inactive).
Consider `CC(=O)Oc1ccc(/C=N/NC(N)=S)nc1`, for which the growth is 88.6% (inactive).
On to `Cc1ncc(C(=O)Nc2ccc(CN3CCN(C)CC3)c(C(F)(F)F)c2)cc1C#Cc1cnc(N)cc1C#N`, for which the growth was -35.5% (active).
Take `O=C(/C(=C\c1ccc([N+](=O)[O-])cc1)S(=O)Cc1ccc(F)cc1)c1ccc(F)cc1` (stereo not given): the growth was 82.2% (inactive).
Turning to `Cc1nn(-c2ccccc2)c(Cl)c1/C=C/C(=O)c1ccc(F)cc1`, the growth was 81.5% (inactive).
`Clc1ccc(-c2ccc(CNCC3CCNCC3)o2)c(-c2ccccc2)c1`: the growth is 6.29% (active).
Take `COc1cc(OC)cc(C(=O)C[n+]2cccc3cc[nH]c32)c1`: the growth is 92.1% (inactive).
As for `O=C(O)c1ccc2c(c1)C(=O)N(Cc1ccccc1)C2=O`, the growth was 85.4% (inactive).
Turning to `COC(=O)C(CC=O)C(=O)C(=O)Nc1cccc(C(F)(F)F)c1` (stereo not given), the growth was 83.4% (inactive).
For the molecule `CSc1nc2sc3cccc(Cl)c3n2c(=N)c1C#N`, the growth is 56.2% (inactive).
Take `O=C(/C(=C\c1ccc([N+](=O)[O-])cc1)S(=O)Cc1ccc(Cl)cc1)c1ccc(Cl)cc1` (stereo not given): the growth is 77.4% (inactive).
For `O=C1c2cccc3c(-c4ccc5c(c4)ncn5C4CCCCC4)ccc(c23)C(=O)N1c1nc2ccccc2s1` the value was 121% (inactive).
For `Cc1cccc(C)c1N=c1oc2ccc(Cl)cc2nc1-c1ccccc1O` the value was 95.3% (inactive); for `O=C1Nc2ccc(F)cc2/C1=C\c1c(-c2ccccc2)nc2ccccn12`, 43.1% (inactive); for `COc1cc(/C=C\c2cc(OC)c(OC)c(OC)c2)cc(NC(=O)/C=C/c2cc(OC)c(OC)c(OC)c2)c1OC`, 41.5% (inactive).
For `N#Cc1c(-c2cccc([N+](=O)[O-])c2)nc(SCC(=O)c2ccc(Cl)cc2)[nH]c1=O`, the growth is 92.3% (inactive).
With `Cc1c(C)c([N+](=O)[O-])c(C)c([N+](=O)[O-])c1C`, the growth was 94.3% (inactive).
With `COc1cc(C2C3=C(COC3=O)N(CCO)c3cc4c(cc32)OCO4)cc(OC)c1OC` (stereo not given), the growth was -19.6% (active).
In the case of `CCc1c2c(nc3ccc(OCc4ccc(B(O)O)cc4)cc13)-c1cc3c(c(=O)n1C2)COC(=O)[C@]3(O)CC`, the growth is -58.4% (active).
In the case of `CN(C)CCC(=O)c1ccc([N+](=O)[O-])cc1`, the growth was 88.4% (inactive).
Turning to `C[C@H]1[C@H](C)CC[C@]2(C(=O)Nc3ccc4ncccc4c3)CC[C@]3(C)C(=CC[C@@H]4[C@@]5(C)CCCNC(C)(C)[C@@H]5CC[C@]43C)[C@H]12`, the growth is 98.3% (inactive).
Regarding `OCc1cnccc1NCCCOc1ccccc1`, the growth is 91.9% (inactive).
Take `OC(c1ccc(F)c(C(F)(F)F)c1)c1cnccc1NC1CCCCC1` (stereo not given): the growth was 59.6% (inactive).
In the case of `OCc1cnccc1NCCCCOc1ccc(Oc2ccccc2)cc1`, the growth is 76.9% (inactive).
`Cc1nnc2c(Cc3ccccc3)nc3ccccc3n12`: the growth is 90.6% (inactive).
On to `CC1(C)NCCC[C@]2(C)[C@H]3CC[C@@H]4[C@H]5[C@H](C(=O)/C=C/c6ccco6)CC[C@]5(CO)CC[C@@]4(C)[C@]3(C)CC[C@@H]12`, for which the growth is 51.3% (inactive).
The result for `O=C1c2ccccc2C(=O)c2c([N+](=O)[O-])ccc(Cl)c21` reads 105% (inactive); that for `Cc1nc2sccn2c1-c1cn2ccsc2n1`, 82.7% (inactive); that for `CCNc1nc2cc(Nc3ccnc4cc(Cl)ccc34)ccc2o1`, 47% (inactive).
Turning to `Cc1ccc(-c2csc(NC(=O)CSc3nc(-c4ccccc4)cc(=O)[nH]3)n2)cc1`, the growth is 97.8% (inactive).
On to `CC(c1ccccc1)C(C(=O)c1ccccc1)c1ccccc1` (stereo not given), for which the growth is 93.3% (inactive).
For `Cc1ccc(C(=O)/C(=C/c2ccc([N+](=O)[O-])cc2)SCc2ccc(Cl)cc2)cc1` the value was 81% (inactive); for `COc1cc(C(=O)Nc2cc3c(cc2Oc2cc(C)cc(C)c2)C(=O)N(C)[C@@H](CC(=O)N(C)O)C(=O)N3)c(Br)c(OC)c1OC`, -56.7% (active); for `NS(=O)(=O)c1ccc(CCn2c(SCC(=O)c3ccc(Cl)cc3)nc3ccccc3c2=O)cc1`, 99.2% (inactive).
